Screening data (PubChem)
FLuc modulator – counter-screen for miR-21 project: firefly luciferase inhibitors or activators | P08659 | purified FLuc, Km substrates, luminescence inhibition | Potency, µM (top dose mostly 57.5 µM), for the others: at the highest dose activity change, negative = inhibition, usual class: inhibitors | 360,000 compounds, 6.9% hits | AID 588342;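 note: plate controls were vehicle for no effect and reference inhibitor for full effect; nearly all actives have a fitted effect of over 55% in size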
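Biochemical qHTS of compounds, final roughly 60 µM downward over six points, against 10 nM purified firefly luciferase using Km concentrations of substrates (10 uM D-luciferin, 10 uM ATP) in Tris acetate pH 7.5 buffer; luminescence output.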
Rab9 prom act – activates the Rab9 promoter. Huh7 Rab9 promoter-luciferase reporter, luminescence, 24 h. Potency, µM (doses to about 9.22 µM), for inactives: at the highest dose activation, negative = inhibition, usual class: activators. 320,000 compounds, 2.8% hits; note: % of control where 0% means no effect; nearly all actives have a fitted effect of over 60% in size
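Cell-based reporter: Huh7 stable for Rab9 promoter-driven luciferase, plated in reduced-serum medium with 10% FBS at 1500 cells/well, compound-treated 24 h at 37 °C, luminescence read after 10 min reagent.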
SMN2 splice up – increases expression of the SMN2 splice variant; HEK293 SMN2-luciferase splicing reporter, luminescence, 30-36 h; Potency, µM (highest dose often 46.1 µM), for the others: at the highest dose activity change, positive = activation, most hits filed as activators; 210,000 compounds, 2.8% hits; AID 1458; note: % of control where 0% means no effect; nearly all actives have a fitted effect of over 55% in size
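qHTS luciferase splicing reporter: luminescence rises when SMN2 exon 7 is included in transfected HEK293 cells. Compound exposure lasted 30-36 h at 37C, with 4.5 mM final sodium butyrate as control, followed by a ONE-Glo read.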
ELG1 DNA repair – inhibitors of ELG1-dependent DNA repair in HEK293T cells | 330,000 compounds, 2.3% hits | AID 504467 | Potency, µM (series often up to 46.1 µM), inactives show at the highest dose activity change, negative = inhibition, usual class: inhibitors | HEK293T ELG1-luciferase reporter, luminescence, 16 h; DNA damage induced by 5-fluorouridine; note: % is set by controls: 0 for no effect and ±100 for the full control effect; nearly all actives have a fitted effect of over 55% in size
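Overnight (16 hr) co-exposure of 2,000 cells/well to 5-fluorouridine and compound at 37 °C preceded detection. Luciferase was quantified via ONE-Glo luminescence; loss of signal denotes inhibition.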
NPC1 prom act – activators of NPC1 promoter; Huh7 NPC1 promoter luciferase reporter, 24 h; Potency, µM (highest dose often 9.22 µM), for inactives: at the top dose activation, actives largely listed as activators; 320,000 compounds, 2.4% hits; AID 485313; note: % of control where 0% means no effect; nearly all actives have a fitted effect of over 60% in size
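NPC1 promoter–luciferase Huh7 cells; 24 h compound; luminescence.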
ELG1 genotoxic – genotoxicity induction in ELG1-luciferase HEK293T cells; HEK293T ELG1-luciferase reporter, luminescence, 16 h; Potency, µM (doses to about 46 µM), inactives show top-dose activity change, positive = activation, most hits filed as activators; 330,000 compounds, 1.3% hits; note: % of control where 0% means no effect; nearly all actives have a fitted effect of over 60% in size
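Genotoxicity was scored as increased ELG1-luciferase reporter signal, measured by ONE-Glo luminescence (30 min, room temperature). Compound or vehicle exposure of the HEK293T reporter cells lasted 16 hr at 37°C.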
ELG1 FLuc counter – luciferase inhibition in cell-free luciferin readout for ELG1 hits. 350 compounds, 3% hits. Potency, µM (doses to about 46.1 µM), for inactives: at the top dose activity change, negative = inhibition, actives largely listed as inhibitors. shares compounds with ELG1 DNA repair. cell-free firefly luciferase luminescence counter-screen, ViewLux; note: % is set by controls: 0 for no effect and ±100 for the full control effect
ELG1 Luc conf – human ELG1 repair inhibition, luciferase-tagged ELG1 confirmation. shares compounds with ELG1 DNA repair. 670 compounds, 68% hits. HEK293T ELG1-luciferase levels, luminescence; cells co-treated with 5-fluorouridine. Potency, µM (top dose mostly 46.1 µM), inactives show at the top dose activity change, negative = inhibition, hits mostly inhibitors; note: % is set by controls: 0 for no effect and ±100 for the full control effect; nearly all actives have a fitted effect of over 55% in size
Target sequence (Q96QE3 whole entry, looked up): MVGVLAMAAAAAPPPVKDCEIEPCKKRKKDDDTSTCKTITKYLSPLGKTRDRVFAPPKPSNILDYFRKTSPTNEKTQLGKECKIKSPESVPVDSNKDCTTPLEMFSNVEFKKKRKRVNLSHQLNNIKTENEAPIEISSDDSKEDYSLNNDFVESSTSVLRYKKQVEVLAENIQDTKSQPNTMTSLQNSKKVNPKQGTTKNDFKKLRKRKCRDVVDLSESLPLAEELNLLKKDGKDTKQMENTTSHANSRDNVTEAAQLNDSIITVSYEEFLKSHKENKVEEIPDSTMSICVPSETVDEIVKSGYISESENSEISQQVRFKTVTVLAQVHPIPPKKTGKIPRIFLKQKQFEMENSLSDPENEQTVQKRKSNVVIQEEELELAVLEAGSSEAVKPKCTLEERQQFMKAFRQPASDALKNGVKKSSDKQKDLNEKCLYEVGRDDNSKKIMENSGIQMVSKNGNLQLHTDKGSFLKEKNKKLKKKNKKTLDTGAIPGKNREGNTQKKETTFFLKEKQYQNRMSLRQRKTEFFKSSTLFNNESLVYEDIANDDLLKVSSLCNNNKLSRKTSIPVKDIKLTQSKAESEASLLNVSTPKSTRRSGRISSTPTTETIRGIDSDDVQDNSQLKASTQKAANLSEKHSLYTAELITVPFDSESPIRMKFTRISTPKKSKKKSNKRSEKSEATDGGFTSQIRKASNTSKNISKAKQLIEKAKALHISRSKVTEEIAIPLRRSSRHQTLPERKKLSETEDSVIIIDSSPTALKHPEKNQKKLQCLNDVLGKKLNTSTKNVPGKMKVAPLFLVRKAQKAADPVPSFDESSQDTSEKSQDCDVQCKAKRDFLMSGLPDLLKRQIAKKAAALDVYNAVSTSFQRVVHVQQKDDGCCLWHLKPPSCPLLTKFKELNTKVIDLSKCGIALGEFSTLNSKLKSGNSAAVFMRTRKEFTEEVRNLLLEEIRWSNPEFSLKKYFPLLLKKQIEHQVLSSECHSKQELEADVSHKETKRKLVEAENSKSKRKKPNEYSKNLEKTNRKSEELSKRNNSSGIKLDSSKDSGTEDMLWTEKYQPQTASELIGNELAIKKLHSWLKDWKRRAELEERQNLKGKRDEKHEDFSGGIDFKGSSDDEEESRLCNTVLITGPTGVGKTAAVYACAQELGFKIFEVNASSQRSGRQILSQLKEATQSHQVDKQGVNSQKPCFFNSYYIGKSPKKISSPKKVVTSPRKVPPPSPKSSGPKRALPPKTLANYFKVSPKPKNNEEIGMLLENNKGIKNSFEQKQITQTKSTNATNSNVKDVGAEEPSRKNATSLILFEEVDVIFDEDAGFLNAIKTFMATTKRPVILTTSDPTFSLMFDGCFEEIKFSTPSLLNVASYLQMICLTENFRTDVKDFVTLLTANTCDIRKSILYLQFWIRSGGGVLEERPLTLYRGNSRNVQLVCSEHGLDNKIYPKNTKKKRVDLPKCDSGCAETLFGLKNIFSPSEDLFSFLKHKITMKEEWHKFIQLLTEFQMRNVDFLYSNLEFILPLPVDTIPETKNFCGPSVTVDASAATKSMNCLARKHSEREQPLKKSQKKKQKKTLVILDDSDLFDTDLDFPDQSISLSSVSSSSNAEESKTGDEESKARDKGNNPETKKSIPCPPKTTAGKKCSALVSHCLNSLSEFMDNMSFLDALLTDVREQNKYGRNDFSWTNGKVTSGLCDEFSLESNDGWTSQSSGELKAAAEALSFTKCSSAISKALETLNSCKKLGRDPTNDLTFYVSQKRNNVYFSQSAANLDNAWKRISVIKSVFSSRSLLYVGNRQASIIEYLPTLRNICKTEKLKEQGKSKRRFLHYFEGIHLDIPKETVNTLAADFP
ELG1-Luc MMS – confirmation of human ELG1 repair inhibitors, MMS stimulated. shares compounds with ELG1 DNA repair. HEK293T luciferase-tagged ELG1 level, MMS stimulated. Potency, µM (series often up to 46.1 µM), inactives show top-dose activity change, negative = inhibition, hits mostly inhibitors. 670 compounds, 53% hits; note: % is set by controls: 0 for no effect and ±100 for the full control effect; nearly all actives have a fitted effect of over 60% in size
ELG1 5-FU – confirmation of ELG1 repair inhibitors: viability with 5FU; shares compounds with ELG1 DNA repair; cell viability with 5-FU, ELG1-dependent repair; Potency, µM (titrated, usually from 46.1 µM), for inactives: at the top dose activity change, negative = viability loss, hits mostly cytotoxic; 670 tested, under 10 active; AID 624250;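 note: ELG1-luc HEK293T cells cotreated with 5-fluorouridine at 10 µM final; viability measured 16 h after compound addition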
ELG1 MMS cell – confirmation of ELG1 repair inhibitors: viability with MMS; shares compounds with ELG1 DNA repair; Cell viability with MMS, ELG1-dependent DNA repair; Potency, µM (titrated, usually from 46.1 µM), inactives show at the highest dose activity change, negative = viability loss, actives largely listed as cytotoxic; 670 compounds, 33% hits; AID 624251;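 note: ELG1-luc HEK293T cells co-treated with 10 µM MMS; viability read 16 h after compound addition; % is set by controls: 0 for no effect and ±100 for the full control effect; nearly all actives have a fitted effect of over 60% in size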
Cell viab unstim – counter-screen for ELG1 repair inhibitors: unstimulated cell viability. shares compounds with ELG1 DNA repair. cell viability counter-screen, unstimulated, luminescence. Potency, µM (doses to about 45.9 µM), without a hit: at the highest dose activity change, negative = loss of viability, usual class: cytotoxic. 900 compounds, 8% hits. AID 624252;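 note: compound exposure lasted 16 hours before reading; % is set by controls: 0 for no effect and ±100 for the full control effect; nearly all actives have a fitted effect of over 55% in size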
FLuc enzyme – firefly luciferase inhibition counter-screen; shares compounds with ELG1 DNA repair; purified firefly luciferase, luminescence counter-screen; Potency, µM (titrated, usually from 57.5 µM), for the others: at the top dose activity, negative = inhibition, hits mostly inhibitors; 350 compounds, 10% hits; AID 624253; note: % is set by controls: 0 for no effect and ±100 for the full control effect
* = called active by the depositor; ? = inconclusive; . = no result given; [ ] = another dose, or the depositor's remark. Sampled rows, rich in hits. Any-hit rate of the full collection: about 9.2%. Calls come from the whole dose curve; as a rule, active = well fitted curve in the direction sought with a large enough effect; inconclusive = small, poorly fitted or top-dose-only effect, or another doubt; inactive = no such curve, though single readings can be large; an effect the other way counts as inactive or inconclusive. Potency is the fitted concentration of half-maximal effect.

SMILES	FLuc modulator	Rab9 prom act	SMN2 splice up	ELG1 DNA repair	NPC1 prom act	ELG1 genotoxic	ELG1 Luc conf	ELG1-Luc MMS	ELG1 5-FU	ELG1 MMS cell	Cell viab unstim	others
CCOCCCNC(=O)c1ccc2nc(-c3ccc(OC)c(OC)c3)c(-c3ccc(OC)c(OC)c3)nc2c1	-1%	-1%	.	1.5µM*	-5%	-7%	0.44µM*	?	?	?	?
COc1ccc(-c2nnc3ccc(SCC(=O)Nc4nc5ccccc5s4)nn23)cc1OC	-15%	-4%	-1%	0.52µM*	-1%	-2%	0.63µM*	9%	?	-5%	?	ELG1 FLuc counter=29%;FLuc enzyme=?
C(=C\c1ccc2ccccc2n1)/c1ccc2ccccc2n1	.	.	.	.	.	.	.	.	.	.	3%	ELG1 FLuc counter=39%;FLuc enzyme=0.29µM*
COC(=O)c1ccccc1NC(=O)c1sc2nc(C)cc(C)c2c1NC(=O)c1ccccc1Cl	1%	.	11%	.	.	.	.	.	.	.	.
CCn1c(=O)n(CC)c2cc(S(=O)(=O)N3CCC(c4ccccc4)CC3)ccc21	3%	-2%	.	?	-2%	-2%	.	.	.	.	?	ELG1 FLuc counter=-12%;FLuc enzyme=-3%
CSc1ccc(NC(=O)N2CCC(C(=O)c3ccc(F)cc3)CC2)cc1	-18%	4%	.	?	2%	-22%	.	.	.	.	.
Cc1ccccc1N1CCN(C2=NC(=O)/C(=C/c3cn[nH]c3-c3ccccc3)S2)CC1	4%	-2%	3%	0.82µM*	-1%	1%	1.3µM*	0%	?	1%	0%	ELG1 FLuc counter=33%;FLuc enzyme=-3%
COc1ccc(Cl)cc1NC(=O)Cn1c(=O)n(Cc2nc(C)no2)c(=O)c2ccccc21	2%	.	.	.	.	.	.	.	.	.	.
CC1(C)Cc2c(c(N3CCOCC3)nc3sc4c(NCc5ccco5)nnnc4c23)CS1	4%	-11%	?	4.1µM*	-8%	-10%	4.5µM*	-2%	?	?	-2%	ELG1 FLuc counter=3%;FLuc enzyme=0%
CC(=O)Oc1ccc(-c2nc(-c3ccccc3)no2)cc1	.	.	.	.	.	.	.	.	.	.	?
COc1ccccc1-c1nc2c(c(SCC(=O)N3CCCCC3)n1)Cc1c(CO)cnc(C)c1O2	-1%	-1%	.	8.2µM*	0%	-8%[9.26 µM]	10µM*	?	?	?	?	ELG1 FLuc counter=-49%;FLuc enzyme=-6%
O=C(Nc1cc(Cl)ccc1Cl)c1ccc(OC(=O)c2ccco2)cc1	-3%	5%	-38%	25%	0%	15%	.	.	.	.	4%	ELG1 FLuc counter=41%;FLuc enzyme=5%
O=C(NCC[C@@H]1C[C@@H]2C=C[C@H]1C2)c1cc(COc2ccc(F)cc2F)on1	-11%	-3%	.	-1%	-2%	-12%	.	.	.	.	.
Cc1ccc(C2CC(C(F)(F)F)n3ncc(C(=O)NCc4ccco4)c3N2)cc1 (stereo not given)	0%	-2%	3%	-20%	-4%	0%	28µM*	-11%	?	5%	7%	ELG1 FLuc counter=5%;FLuc enzyme=-8%
Cc1ccc(/C=C/C(=O)Nc2ccc([N+](=O)[O-])cc2)o1	-27%	?	.	1.8µM*	23%	-2%	14µM*	22µM*	?	25µM*	?
Nc1ccc2nc(SCC(=O)N3CCN(c4ccccc4)CC3)sc2c1	-8%	-15%	.	2.6µM*	-11%	-10%	?	7.9µM*	-3%	7.1µM*	?
COc1ccc(-c2csc(NC(=O)c3ccc(OCC(=O)N4CCOCC4)c(OC)c3)n2)cc1OC	?	-12%	-71%	4.6µM*	0%	-10%	4µM*	14µM*	?	25µM*	16µM*
Cc1ccc(-c2nc3c(c(SCC(=O)Nc4cccc(C(=O)O)c4)n2)Cc2cccc(C)c2O3)cc1	?	-2%	7%	.	8%	.	76%	77%	7%	?	5%	ELG1 FLuc counter=72%;FLuc enzyme=?
C=C(C)C(=O)/C=C/C=C/c1ccccc1	.	.	7%	.	.	.	.	.	.	.	.
C(=C\c1ccc2ccccc2n1)/c1cccnc1	.	.	.	.	.	.	.	.	.	.	?	ELG1 FLuc counter=-20%;FLuc enzyme=0.29µM*
N/C(=N\OC(=O)COc1ccc2ccccc2c1)c1ccccn1	?	22%	-4%	?	13%	6%	.	.	.	.	.
O=C(c1cc(COc2ccc3ncccc3c2)on1)N1CCCC1	?	-15%	.	?	-11%	4%	41%	13µM*	-1%	16µM*	?	ELG1 FLuc counter=25%;FLuc enzyme=?
COc1ccc(N(CCC#N)S(=O)(=O)c2cccc3nsnc23)cc1	-2%	-4%	-12%	13%	1%	3%	.	.	.	.	.
COc1ccc2cc3c(N)nn(C(=O)c4ccccc4[N+](=O)[O-])c3nc2c1	-7%	0%	-38%	2.3µM*	7%	-10%	1.8µM*	14µM*	4%	?	?
COc1ccc(S(=O)(=O)Nc2cccc3cccnc23)c([N+](=O)[O-])c1	.	.	.	.	.	.	.	.	.	.	?
